Source: PubChem (Sanford-Burnham Center for Chemical Genomics)
pCIP destab = compounds decreasing mouse p/CIP protein stability. Q05BA5. F442A p/CIP-EGFP cells, EGFP fluorescence, 16 h. decrease of EGFP signal, % at 10 µM. 290,000 tested, 0.01% active. AID 1984;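 active = EGFP signal decrease of at least 30% at 10 µM or well 3 SD below plate mean, unless failing retest; inactive = the rest, including hits failing retest or dose response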
SUMO HTRF inh = blocks human SUMOylation mediated by UBC9; P63279; inhibition, % at 35 µM; HTRF SUMOylation assay, SAE1/SAE2 + UBC9, in vitro; 290,000 tested, 0.36% active; in the data active = inhibition above about 50%, passing the limit was not always enough
Target sequence (P63279 whole entry, looked up): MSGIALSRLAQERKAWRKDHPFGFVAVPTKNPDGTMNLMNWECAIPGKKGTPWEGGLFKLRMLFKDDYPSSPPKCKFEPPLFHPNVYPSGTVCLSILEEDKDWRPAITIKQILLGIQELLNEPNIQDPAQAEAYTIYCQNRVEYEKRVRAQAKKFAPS
NadD block = NadD (S. aureus) enzyme inhibition; purified NadD enzyme, colorimetric absorbance read-out; inhibition, % at 20 µM; 360,000 tested, 0.78% active; AID 602399; in the data active = inhibition above about 26%
PHOSPHO1 inh = PHOSPHO1 (human) inhibition | 290,000 tested, 1.1% active | inhibition, % at 13.3 µM | AID 1565 | recombinant PHOSPHO1, absorbance phosphatase assay; in the data active = inhibition above about 60%
Target sequence (Q8TCT1 whole entry, looked up): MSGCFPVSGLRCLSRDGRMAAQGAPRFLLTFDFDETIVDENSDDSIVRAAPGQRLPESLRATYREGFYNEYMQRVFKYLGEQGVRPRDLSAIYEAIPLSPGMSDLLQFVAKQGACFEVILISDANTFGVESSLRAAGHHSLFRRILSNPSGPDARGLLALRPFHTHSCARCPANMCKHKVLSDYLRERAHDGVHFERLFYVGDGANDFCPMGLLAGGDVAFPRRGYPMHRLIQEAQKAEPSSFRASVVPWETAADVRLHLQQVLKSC
NadD conf = confirmation of Staphylococcus aureus NadD inhibitors; inhibition, % at 20 µM; 2,000 tested, 13% active; shares compounds with NadD block; purified S. aureus NadD, colorimetric enzyme assay; in the data active = inhibition mostly above about 42%, no sharp cut-off; inactive = mostly below about 42%
A number is an active result; n = inactive; x = not tested or not shown. This is a sample that favours compounds with a hit; in the whole collection about 1.8% have one here.

SMILES	pCIP destab	SUMO HTRF inh	NadD block	PHOSPHO1 inh	NadD conf
COc1ccc(C(NC(=O)C2CCN(C/C=C/c3ccc(OC(C)=O)c(OC)c3)CC2)c2ccccn2)cc1 (centres undefined)	x	x	n	x	x
O=C(CSc1nnc(-c2cc3ccccc3cc2O)n1Cc1ccco1)N1CCc2ccccc2C1	n	n	41	n	54
CN(C)C(=O)CSc1ncccc1-c1nc2ccccc2[nH]1	n	n	n	n	x
C/C(=N\NC(=O)c1cccc(N/N=C(\C)c2ccco2)c1)c1ccco1	n	n	38	n	n
O=[N+]([O-])c1cc(Cl)c2cccnc2c1O	n	n	n	n	x
CCn1ccnc1CN1CCCC(CO)(Cc2cccc(OC)c2)C1 (centres undefined)	n	n	n	n	x
OC(c1ccco1)c1nc(-c2ccc(F)c(Cl)c2)cs1 (centres undefined)	x	x	n	x	x
CN(C)c1ccc(/C=N\NC(=S)SCN2C(=O)C3CCC(C)(C2=O)C3(C)C)cc1 (centres undefined)	n	n	29.3	n	n
CCOC(=O)C1(C)CCN1C(=O)c1ccccc1C(F)(F)F (centres undefined)	x	x	n	x	x
Cc1ccc2[nH]c(=O)c(C3C(C#N)=C(N)Oc4c3ccc3cccnc43)cc2c1 (centres undefined)	n	n	45	83	n
O=C(NNC(=S)NC(=O)c1sc2ccccc2c1Cl)c1ccc(Cl)cc1	n	n	36	n	n
O=C(N/N=C/c1ccccn1)c1[nH]c2ccc([N+](=O)[O-])cc2c1-c1ccccc1	n	n	66.6	n	n
Cc1ccc(F)cc1C(=O)N1CCCC(C)(C(=O)NS(=O)(=O)C2CC2)C1 (centres undefined)	x	x	n	x	x
Cc1ccc(N2C(=O)CC(N(CCc3ccccc3)C(=S)Nc3ccc(N(C)C)cc3)C2=O)cc1 (centres undefined)	n	n	37	n	35
CCOc1ccc(CCN2C(=S)N([C@@H](Cc3ccc(O)cc3)CN3CCC[C@@H]3CN3C(=S)NC[C@@H]3Cc3ccccc3)C[C@@H]2Cc2ccc(O)cc2)cc1	x	x	45	x	n
CCOc1ccc(CCN2C(=S)N([C@@H](CC(C)C)CN3CCCC3CN3C(=S)NC[C@@H]3Cc3ccc(O)cc3)C[C@@H]2Cc2ccccc2)cc1 (some centres undefined)	x	x	34	x	n
O=C1Cc2c(-c3ccccc3)cc(-c3cccc(Cl)c3)nc2-c2ccccc2N1	x	x	37	x	n
COc1ccc2ccccc2c1/C=N/NC(=O)c1nnn(-c2nonc2N)c1C(C)C	n	n	33	n	42
CCOC(=O)C1(C)CCCN1C(=O)c1c(F)cccc1F (centres undefined)	x	x	n	x	x
S=C(Nc1ccc(Cl)cc1)Nc1cccc2cnccc12	n	n	n	n	x
COC(=O)[C@]12CCCCC=C1N(Cc1ccco1)C(=O)[C@H](CC(=O)NCCc1ccccc1OC)C2	x	x	n	x	x
O=C1NC[C@H](Cc2ccccc2)N(C[C@@H]2CCCN2C[C@H](Cc2ccc(O)cc2)N2C[C@H](Cc3ccc(O)cc3)N(CC3CCCCC3)C(=O)C2=O)C1=O	x	x	32	x	n
CC1(C(=O)O)CCCN(C(=O)c2cc3ccccc3s2)C1 (centres undefined)	x	x	n	x	x
COC(=O)C1(C)CCCC2(C)C3CCC(C(C)C)C(CO)C3C(CO)CC12 (centres undefined)	x	x	n	x	x
Cc1ccc([C@H]2C[C@H](n3cc(-c4ccc(F)cc4)nn3)[C@@H](O)CN2C(=O)C2CCCCC2)cc1	x	x	n	x	x
SMILES	pCIP destab	SUMO HTRF inh	NadD block	PHOSPHO1 inh	NadD conf
CCOC(=O)CN1NC2(CCCCCCC2)NC1=S	n	n	n	n	x
Cc1cc(C)cc(NC(=O)C(OC(=O)c2ccc(NC(=O)CC#N)cc2)c2ccccc2)c1 (centres undefined)	x	x	40	x	45
COc1ccc(C(=O)NC(=S)N2CCCC2)cc1	n	n	n	n	x
CNc1ccc(-c2ccccc2CO)cn1	x	x	n	x	x
COc1ccc(-c2c3c([nH]c(=S)c2C#N)CCC3)cc1	n	n	36	n	n
Cc1ccc(C(CCN(Cc2ccccc2)C(=O)c2ccco2)c2ccco2)cc1 (centres undefined)	n	n	38	n	n
Cc1noc(C)c1S(=O)(=O)N1CCCCC1c1cc(C(=O)Nc2cccc3c2CCCC3)no1 (centres undefined)	x	x	n	x	x
CCOc1cc2c(cc1/C=C/C(=O)O)OC(C)C2 (centres undefined)	n	n	n	n	x
Cc1c(C(=O)N/N=C/c2ccc(-c3ccccc3[N+](=O)[O-])o2)sc(N)c1C#N	n	n	35.8	n	n
O=C1NC[C@H](Cc2ccc(O)cc2)N(C[C@@H]2CCCN2C[C@H](Cc2ccccc2)N2C[C@H](Cc3ccc(O)cc3)N(CC3CCCCC3)C(=O)C2=O)C1=O	x	x	41	x	n
CS(=O)(=O)N1Cc2cc(C(=O)NCC3CC3)nc(-c3cccc(-c4cccnc4)c3)c2[C@H]1CCO	x	x	n	x	x
